PubChem BioAssay (NCI)
About 83,000 compounds went through this panel and 20% of them were active in at least one assay; those are over-represented in the sample as a whole.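 Each cell line was grown in a 96-well plate and treated with one concentration of compound for 48 hours. Values below 10 were considered active.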 The source made the active and inactive calls.

Experiments:
Assay in all cases: NCI-60 one-dose screen, 48 h (100 = growth as untreated, 0 = no growth, -100 = all killed)
Conditions in all cases: 10 µM unless noted
HT29 colon = tested on: HT29 colon
SNB-75 CNS = tested on: SNB-75 CNS
SNB-19 CNS = tested on: SNB-19 CNS
U251 CNS = tested on: U251 CNS
PC-3 prostate = tested on: PC-3 prostate
LOX IMVI melanoma = tested on: LOX IMVI melanoma
SK-MEL-28 melanoma = tested on: SK-MEL-28 melanoma
EKVX NSCLC = tested on: EKVX NSCLC
SN12C renal = tested on: SN12C renal
UO-31 renal = tested on: UO-31 renal
TK-10 renal = tested on: TK-10 renal
ACHN renal = tested on: ACHN renal
CAKI-1 renal = tested on: CAKI-1 renal
A498 renal = tested on: A498 renal
MOLT-4 leukemia = tested on: MOLT-4 leukemia
SK-MEL-5 melanoma = tested on: SK-MEL-5 melanoma
UACC-62 melanoma = tested on: UACC-62 melanoma
SK-MEL-2 melanoma = tested on: SK-MEL-2 melanoma
CCRF-CEM leukemia = tested on: CCRF-CEM leukemia
HCT-15 colon = tested on: HCT-15 colon

Measured: growth

Oc1ccc2ccccc2c1C1NN=C(c2ccccc2)S1 (configuration not stated)
inactive: HT29 colon 37.8% | SNB-75 CNS 41.8% | SNB-19 CNS 23.6% | U251 CNS 19.4% | PC-3 prostate 27.7% | LOX IMVI melanoma 13.8% | SK-MEL-28 melanoma 23% | EKVX NSCLC 27.4% | SN12C renal 17.2% | TK-10 renal 49% | ACHN renal 10.9% | A498 renal 31.3% | MOLT-4 leukemia 13%
active: UO-31 renal -11.5% | CAKI-1 renal -1.25%

COc1ccc2c(c1)c(=O)oc1c(C)c(OCC(C)=O)ccc12
active: EKVX NSCLC 4.14%
inactive: HT29 colon 103% | SNB-75 CNS 108% | SNB-19 CNS 101% | U251 CNS 90% | PC-3 prostate 83.3% | SK-MEL-5 melanoma 103% | UACC-62 melanoma 64.3% | LOX IMVI melanoma 94.7% | SK-MEL-28 melanoma 106% | SK-MEL-2 melanoma 115% | SN12C renal 94% | UO-31 renal 98.3% | TK-10 renal 82.7% | ACHN renal 97.2% | CAKI-1 renal 92.1% | A498 renal 90% | CCRF-CEM leukemia 99.7% | MOLT-4 leukemia 92.9%

O=C1/C(=C/c2ccc(F)cc2)CN(Cc2cn(CCNc3ccnc4cc(Cl)ccc34)nn2)C/C1=C\c1ccc(F)cc1
active: HT29 colon -79.2% | SNB-19 CNS -74.4% | U251 CNS -91.4% | SK-MEL-5 melanoma -100% | LOX IMVI melanoma -93.8% | SK-MEL-28 melanoma -79.7% | SK-MEL-2 melanoma -63.7% | SN12C renal -75% | UO-31 renal -95.8% | TK-10 renal -20.3% | ACHN renal -100% | CAKI-1 renal 1.43% | A498 renal -79.3% | MOLT-4 leukemia -18.4%
inactive: SNB-75 CNS 50%

C=CC(=O)N1CC2(CCC(n3nc(-c4ccc(Oc5ccccc5)cc4)c4c(N)ncnc43)CC2)C1
active: HT29 colon -60.3% | SNB-75 CNS -69.5% | SNB-19 CNS -0.912% | U251 CNS -73.8% | PC-3 prostate -19.6% | UACC-62 melanoma -90.7% | LOX IMVI melanoma -65% | SK-MEL-28 melanoma -67.9% | SK-MEL-2 melanoma -89.7% | SN12C renal -10.7% | UO-31 renal -63.7% | ACHN renal -83.6% | CAKI-1 renal -75.1% | A498 renal -93.2% | MOLT-4 leukemia -28.2%

Cc1nc(NN)c([N+](=O)[O-])c(NN)n1
active: CCRF-CEM leukemia -28.1%
inactive: HT29 colon 108% | SNB-75 CNS 114% | SNB-19 CNS 109% | U251 CNS 102% | PC-3 prostate 104% | SK-MEL-5 melanoma 99.4% | UACC-62 melanoma 97.3% | LOX IMVI melanoma 111% | SK-MEL-28 melanoma 108% | SK-MEL-2 melanoma 104% | EKVX NSCLC 112% | SN12C renal 103% | TK-10 renal 118% | ACHN renal 110% | CAKI-1 renal 99.1% | A498 renal 142% | MOLT-4 leukemia 89.6%

O=c1nc(NO)[nH]c(=O)n1Cc1ccc(F)cc1
inactive: HT29 colon 105% | SNB-75 CNS 86.1% | U251 CNS 98.6% | PC-3 prostate 94.1% | UACC-62 melanoma 108% | LOX IMVI melanoma 101% | SK-MEL-28 melanoma 102% | SN12C renal 107% | UO-31 renal 84.2% | ACHN renal 101% | CAKI-1 renal 111% | CCRF-CEM leukemia 105% | MOLT-4 leukemia 103%

Nc1nc(N)c(C=Nc2ccc(Br)cc2)c(Nc2ccc(Br)cc2)n1
inactive: HT29 colon 101% | SNB-75 CNS 91.3% | U251 CNS 95.1% | SK-MEL-5 melanoma 108% | UACC-62 melanoma 87% | LOX IMVI melanoma 81% | SK-MEL-28 melanoma 106% | SK-MEL-2 melanoma 108% | EKVX NSCLC 86.4% | SN12C renal 99.2% | UO-31 renal 75.2% | TK-10 renal 127% | ACHN renal 73.3% | CAKI-1 renal 69.2% | A498 renal 83.1% | CCRF-CEM leukemia 81.1% | MOLT-4 leukemia 64.7%

Cc1ccc(C)c2c1sc1nc3nc4sc5ccccc5n4c(=N)c3c(=O)n12
inactive: HT29 colon 104% | SNB-75 CNS 73.7% | SNB-19 CNS 89.4% | U251 CNS 107% | PC-3 prostate 71.5% | SK-MEL-5 melanoma 94.6% | UACC-62 melanoma 120% | LOX IMVI melanoma 92.6% | SK-MEL-28 melanoma 110% | SK-MEL-2 melanoma 121% | EKVX NSCLC 95.7% | SN12C renal 105% | UO-31 renal 78.1% | TK-10 renal 162% | ACHN renal 99.1% | CAKI-1 renal 106% | A498 renal 69.1% | CCRF-CEM leukemia 81.1% | MOLT-4 leukemia 104%

O=C(O)c1ccccc1Oc1cc(-c2ccco2)nc(OCCBr)n1
inactive: HCT-15 colon 104% | SNB-19 CNS 98.6% | U251 CNS 98.3% | SK-MEL-5 melanoma 110% | UACC-62 melanoma 94.9% | LOX IMVI melanoma 107% | SK-MEL-28 melanoma 119% | SK-MEL-2 melanoma 111% | EKVX NSCLC 94.5% | SN12C renal 94.7% | UO-31 renal 86.6% | TK-10 renal 103% | CAKI-1 renal 90.7% | A498 renal 99.3% | CCRF-CEM leukemia 87.1% | MOLT-4 leukemia 98.5%
